From PubChem BioAssay (Tox21)
Inconclusive results are not listed. The source made the active and inactive calls. Unless noted, calls come from the whole dose curve; as a rule, active = well fitted curve in the direction sought with a large enough effect in the repeat runs; inconclusive = weak or mixed curves; inactive = no such curve, though single readings can be large; an effect the other way counts as inactive or inconclusive.

Key:
[1] = qHTS assay to identify small molecule agonists of the hypoxia (HIF-1) signaling pathway (AID 1224846; active = well fitted activation curve with a large enough effect in the signal ratio in the repeat runs, not every such curve was filed as active; the % refers to the signal ratio)
Method in brief: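 In ME-180 cells bearing an HRE-bla construct, 17 h treatment with DMSO-dissolved compounds at 37C was followed by CCF4-AM loading to quantify reporter induction.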

[2] = qHTS assay to identify small molecule antagonists of the estrogen related receptor (ERR) signaling pathway from Tox21 library (AID 1224848); note: nearly all actives have a fitted effect of over 50% in size; note: potency is the fitted concentration of half-maximal effect
Method in brief: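 Tox21 10K compounds in DMSO tested for ERR pathway antagonism in NTP's ERR cell line; 18 h, 37 C exposure; ONE-Glo luminescence.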

[3] = qHTS assay to identify small molecule agonists of the estrogen related receptor (ERR) signaling pathway from Tox21 library (AID 1224849; calls by dose curve; note: nearly all actives have a fitted effect of over 15% in size)
Method in brief: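 Reporter cells (ERR, NTP source) treated with Tox21 10K compounds 18 h, 37 C. Readout: ONE-Glo luminescence, 30 min RT.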

[4] = qHTS RealTime-Glo MT Cell Viability Assay in HEK293 cells - 32 hour (AID 1224868); note: nearly all actives have a fitted effect of over 50% in size; note: potency is the fitted concentration of half-maximal effect
Method in brief: (§1)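 Luminescence generated by NanoLuc from substrate produced by living HEK293 cells served as the viability signal. Each value reflects the reading at its stated time point during continuous 40 h compound exposure at 37 C.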

[5] = A CellTox Green Cytotoxicity Assay to monitor cytotoxicity in HEK293 cells - 0 hour (AID 1224869); note: nearly all actives have a fitted effect of over 50% in size
Method in brief: (§2)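 Homogeneous no-lysis format: HEK293 cell suspension mixed with CellTox Green reagent, seeded, incubated 5 h at 37 C/5% CO2, then dosed by pintool with compound in DMSO.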

[6] = qHTS RealTime-Glo MT Cell Viability Assay in HepG2 cells - 40 hour (AID 1224870); note: nearly all actives have a fitted effect of over 50% in size
Method in brief: (§3)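 HepG2 cells mixed with RealTime-Glo MT reagents (NanoLuc plus cell-permeant prosubstrate) were seeded at 600 cells/well, incubated 5 h at 37 C/5% CO2, then pinned with compounds in DMSO; nonlytic luminescence tracked viability during 40 h treatment.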

[7] = A CellTox Green Cytotoxicity Assay to monitor cytotoxicity in HEK293 cells - 40 hour (AID 1224871); note: nearly all actives have a fitted effect of over 45% in size; note: potency is the fitted concentration of half-maximal effect
Method in brief: as §2

[8] = qHTS RealTime-Glo MT Cell Viability Assay in HEK293 cells - 16 hour (AID 1224872); note: nearly all actives have a fitted effect of over 50% in size; note: potency is the fitted concentration of half-maximal effect
Method in brief: as §1

[9] = qHTS RealTime-Glo MT Cell Viability Assay in HepG2 cells - 8 hour (AID 1224873); note: nearly all actives have a fitted effect of over 55% in size
Method in brief: as §3

[10] = qHTS RealTime-Glo MT Cell Viability Assay in HEK293 cells - 40 hour (AID 1224874); conditions: RealTime-Glo luminescence; max response: active compounds read low; note: nearly all actives have a fitted effect of over 50% in size; note: potency is the fitted concentration of half-maximal effect
Method in brief: (§4)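 Measured as luminescence from the same continuously cultured HEK293 wells at successive time points (0, 8, 16, 24, 32, 40 h) after compound addition. Reagent present from seeding; dosing at 5 h; incubation 37 C.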

[11] = A CellTox Green Cytotoxicity Assay to monitor cytotoxicity in HEK293 cells - 24 hour (AID 1224875); note: series mostly up to about 77 µM; nearly all actives have a fitted effect of over 45% in size
Method in brief: as §2

[12] = A CellTox Green Cytotoxicity Assay to monitor cytotoxicity in HepG2 cells - 16 hour (AID 1224876); note: nearly all actives have a fitted effect of over 45% in size
Method in brief: (§5)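 Fluorescent DNA-binding dye, 600 HepG2 cells/well, 5 h preincubation then compound in DMSO; same plates read at 0–40 h, 37 C.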

[13] = qHTS RealTime-Glo MT Cell Viability Assay in HepG2 cells - 32 hour (AID 1224877); note: nearly all actives have a fitted effect of over 55% in size
Method in brief: (§6)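 Tox21 10K library screened in qHTS format on HepG2 cells carrying RealTime-Glo reagents. Compounds were added after a 5 h preincubation, and the luminescent signal from continuous culture was measured repeatedly during 40 h treatment.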

[14] = A CellTox Green Cytotoxicity Assay to monitor cytotoxicity in HepG2 cells - 24 hour (AID 1224878); note: nearly all actives have a fitted effect of over 45% in size
Method in brief: as §5

[15] = A CellTox Green Cytotoxicity Assay to monitor cytotoxicity in HepG2 cells - 40 hour (AID 1224879); note: nearly all actives have a fitted effect of over 40% in size
Method in brief: as §5

[16] = qHTS RealTime-Glo MT Cell Viability Assay in HEK293 cells - 0 hour (AID 1224880)
Method in brief: as §4

[17] = qHTS assay to identify small molecule agonists of the hypoxia (HIF-1) signaling pathway - cell viability counter screen (AID 1224844; calls by dose curve; note: nearly all actives have a fitted effect of over 50% in size)
Method in brief: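 Same wells as the HIF-1 reporter screen; ME-180 cells carrying HRE-bla, 17 hr treatment at 37C; CellTiter-Glo luminescence read after 30 min at room temperature.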

[18] = qHTS assay to identify small molecule agonists of H2AX (AID 1224845; active = well fitted activation curve with a large enough effect in the signal ratio in the repeat runs, not every such curve was filed as active; the % refers to the signal ratio)
Method in brief: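 Wild-type CHO-K1 cells plated overnight, then exposed 3 hr at 37C to compounds at 15 concentrations (0.76% DMSO). Lysed, then HTRF anti-pH2AX(S139)-cryptate/anti-H2AX-d2 detection after 24 hr at room temperature; emissions 665 and 620 nm.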

[19] = qHTS RealTime-Glo MT Cell Viability Assay in HepG2 cells - 24 hour (AID 1224867); note: nearly all actives have a fitted effect of over 50% in size
Method in brief: as §6

[20] = qHTS assay to identify small molecule agonists of H2AX - cell viability counter screen (AID 1224847; calls by dose curve; note: top concentration of the series differs between compounds; nearly all actives have a fitted effect of over 30% in size)
Method in brief: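 Counter-screen for viability: CellTiter-Glo ATP luminescence read after 3 h compound treatment (15-point titration, 0.76% DMSO final) of CHO-K1 cells at 37C, with 30 min room-temperature reagent incubation.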
% is set by controls: 0 for no effect and ±100 for the full control effect.

CCN(Cc1ccccc1)c1ccccc1
inactive: outcome [1] | outcome [3] | outcome [5] | Potency [6] | outcome [9] | outcome [11] | outcome [12] | Potency [13] | outcome [14] | Potency [15] | Potency [16]
active: Potency [2] 30.3 µM | Potency [4] 19.3 µM | Potency [7] 43.1 µM | Potency [8] 19.3 µM | Potency [10] 21.6 µM

NS(=O)(=O)Cc1noc2ccccc12
inactive: Potency [17] | Potency [18] | Potency [2] | outcome [3] | outcome [19] | Potency [4] | outcome [5] | Potency [6] | Potency [7] | outcome [9] | max response [10] 1.21% | outcome [11] | outcome [12] | Potency [13] | outcome [14] | Potency [15] | Potency [16]

CCOC(=O)CCC(=O)OCC
inactive: Potency [17] | Potency [18] | Potency [2] | outcome [19] | Potency [4] | outcome [5] | Potency [6] | Potency [7] | Potency [8] | outcome [9] | max response [10] 3.67% | outcome [11] | outcome [12] | Potency [13] | outcome [14] | Potency [15] | Potency [16]

O=S(=O)(O)c1cc(O)c(O)c(S(=O)(=O)O)c1
inactive: Potency [17] | outcome [1] | outcome [20] | outcome [19] | outcome [5] | Potency [6] | Potency [7] | Potency [8] | outcome [9] | max response [10] 0.173% | outcome [11] | outcome [12] | Potency [13] | outcome [14] | Potency [15] | Potency [16]

C[N+]1(C)[C@@H]2CC(OC(=O)[C@H](CO)c3ccccc3)C[C@H]1[C@@H]1O[C@@H]12 (stereo partly specified)
inactive: Potency [17] | Potency [18] | outcome [20] | outcome [5] | Potency [7] | outcome [11] | outcome [12] | outcome [14] | Potency [15]

CC(C)NNC(=O)c1ccncc1
inactive: Potency [17] | Potency [18] | outcome [19] | Potency [4] | Potency [7] | outcome [9] | max response [10] 9.38% | outcome [11] | outcome [12] | Potency [13] | outcome [14] | Potency [15] | Potency [16]

CCN(C=O)CC
inactive: Potency [18] | outcome [1] | outcome [20] | outcome [19] | Potency [4] | outcome [5] | Potency [6] | Potency [7] | Potency [8] | outcome [9] | max response [10] 2.6% | outcome [11] | outcome [12] | Potency [13] | outcome [14] | Potency [15] | Potency [16]

CNCC(O)c1ccc(O)c(O)c1 (stereo unspecified)
inactive: Potency [17] | outcome [20] | Potency [2] | outcome [19] | Potency [4] | outcome [5] | Potency [6] | Potency [7] | outcome [9] | max response [10] 0.68% | outcome [11] | outcome [12] | Potency [13] | outcome [14] | Potency [15] | Potency [16]

O=C1c2ccccc2C(=O)c2cc(O)ccc21
inactive: Potency [17] | outcome [1] | outcome [20] | outcome [19] | outcome [5] | Potency [7] | outcome [9] | outcome [11] | outcome [12] | Potency [13] | outcome [14] | Potency [15] | Potency [16]

CC1=CCC(O)(C(C)C)CC1 (stereo unspecified)
inactive: Potency [17] | Potency [18] | outcome [19] | Potency [4] | Potency [6] | Potency [7] | outcome [9] | max response [10] 2.79% | outcome [11] | outcome [12] | Potency [13] | outcome [14] | Potency [15] | Potency [16]

N[C@H](C(=O)O)[C@@H](O)c1ccc(O)c(O)c1
inactive: Potency [17] | outcome [1] | outcome [20] | outcome [19] | Potency [4] | outcome [5] | Potency [7] | Potency [8] | outcome [9] | max response [10] 0.604% | outcome [11] | outcome [12] | Potency [13] | outcome [14] | Potency [16]

CCCc1nn(C)c2c(=O)[nH]c(-c3cc(S(=O)(=O)N4CCN(C)CC4)ccc3OCC)nc12
inactive: Potency [17] | outcome [1] | outcome [20] | outcome [19] | Potency [6] | Potency [7] | outcome [9] | outcome [11] | outcome [12] | Potency [13] | outcome [14] | Potency [15] | Potency [16]
